These results are taken from PMC7862700, “An all-to-all approach to the identification of sequence-specific readers for epigenetic DNA modifications on cytosine”.

Holding throughout (assay): DAPPL (digital affinity profiling via proximity ligation, sequencing); 10 mM Tris-HCl pH 7.5, 50 mM NaCl, 1 mM DTT, 4% glycerol, room temperature, 30 min; GST-TFs on glutathione beads, 16-mer random dsDNA library, 0.1% formaldehyde crosslink after washing; high values mean tight binding
One assay has as its target T1, FEV (Homo sapiens, UniProt Q99581 1-238).
T1 sequence: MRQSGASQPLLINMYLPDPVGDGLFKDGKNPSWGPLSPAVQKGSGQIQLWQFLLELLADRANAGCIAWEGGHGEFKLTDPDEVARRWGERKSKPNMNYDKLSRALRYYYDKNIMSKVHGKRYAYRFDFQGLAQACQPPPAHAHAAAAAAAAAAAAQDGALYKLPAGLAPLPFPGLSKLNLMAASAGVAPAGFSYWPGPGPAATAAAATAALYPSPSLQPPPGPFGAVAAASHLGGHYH
The note with it: protein: recombinant; tags: N-terminal GST; dsDNA, one strand shown. In short, it runs like this:
(§1)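 Binding signal is defined as a hexamer's read frequency for one factor over its frequency for the tag-only sample. To obtain reads, GST-fused human transcription factors were expressed in yeast, captured on glutathione beads, barcoded with DNA and pooled with that sample. Pools met 200 nmole of a 16-mer random double-stranded DNA library in Tris/NaCl/DTT/glycerol buffer for 30 min at room temperature before washing, 0.1% formaldehyde crosslinking, proximity ligation (BsaI/T4 ligase, 1 h, 37 °C), PCR and Illumina NextSeq500 sequencing.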

The target in another assay is ETV5 (Homo sapiens, UniProt P41161 1-510). The note with it: protein: recombinant; tags: N-terminal GST; dsDNA, one strand shown. An outline of the steps: as §1
Chain of ETV5 (P41161 whole entry): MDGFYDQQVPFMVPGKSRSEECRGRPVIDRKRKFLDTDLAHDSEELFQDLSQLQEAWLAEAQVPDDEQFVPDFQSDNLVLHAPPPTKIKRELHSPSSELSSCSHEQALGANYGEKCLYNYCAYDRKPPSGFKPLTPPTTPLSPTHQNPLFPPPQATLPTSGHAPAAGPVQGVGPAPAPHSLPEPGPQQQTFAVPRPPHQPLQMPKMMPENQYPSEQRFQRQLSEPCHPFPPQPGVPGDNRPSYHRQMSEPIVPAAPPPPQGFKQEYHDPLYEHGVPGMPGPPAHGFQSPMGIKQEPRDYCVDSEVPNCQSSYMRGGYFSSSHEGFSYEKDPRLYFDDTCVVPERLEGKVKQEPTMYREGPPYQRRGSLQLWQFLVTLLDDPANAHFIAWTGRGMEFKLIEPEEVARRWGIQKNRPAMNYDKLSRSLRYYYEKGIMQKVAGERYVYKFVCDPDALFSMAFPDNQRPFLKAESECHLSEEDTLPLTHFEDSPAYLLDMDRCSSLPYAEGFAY
In another assay the target is HSF1 (Homo sapiens, UniProt Q00613 1-529). The note with it: protein: recombinant; tags: N-terminal GST; chain copies: 3; dsDNA, one strand shown. In short, it runs like this:
as §1

The target in a further assay is T2, SPIC (Homo sapiens, UniProt Q8N5J4 1-248).
T2 sequence: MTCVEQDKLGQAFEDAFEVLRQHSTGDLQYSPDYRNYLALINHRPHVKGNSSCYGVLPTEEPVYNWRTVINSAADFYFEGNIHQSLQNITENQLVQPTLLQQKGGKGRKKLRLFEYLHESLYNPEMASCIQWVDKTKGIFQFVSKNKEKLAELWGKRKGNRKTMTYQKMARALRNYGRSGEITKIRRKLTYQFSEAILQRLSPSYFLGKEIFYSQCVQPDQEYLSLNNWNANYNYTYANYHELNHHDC
The note with it: protein: recombinant; tags: N-terminal GST; dsDNA, one strand shown. An outline of the steps: as §1

Another assay concerns the target ELF4 (Homo sapiens, UniProt Q99607 1-663). The note with it: protein: recombinant; tags: N-terminal GST; dsDNA, one strand shown. An outline of the steps:
as §1

The target of another assay is T3, ELK4 (Homo sapiens, UniProt P28324-2 1-405).
T3 sequence: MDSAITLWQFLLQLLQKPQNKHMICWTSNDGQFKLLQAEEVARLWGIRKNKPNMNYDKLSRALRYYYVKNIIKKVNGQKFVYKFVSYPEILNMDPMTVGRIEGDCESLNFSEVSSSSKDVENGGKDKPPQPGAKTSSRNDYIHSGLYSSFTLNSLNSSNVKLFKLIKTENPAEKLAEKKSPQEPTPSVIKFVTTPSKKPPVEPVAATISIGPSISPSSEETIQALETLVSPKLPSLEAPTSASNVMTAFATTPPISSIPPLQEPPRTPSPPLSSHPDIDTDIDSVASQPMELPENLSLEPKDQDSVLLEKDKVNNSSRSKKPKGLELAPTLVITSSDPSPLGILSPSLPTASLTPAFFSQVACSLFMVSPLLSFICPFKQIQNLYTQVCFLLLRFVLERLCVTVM
The note with it: protein: recombinant; tags: N-terminal GST; dsDNA, one strand shown. In short, it runs like this: as §1

A further assay addresses T4, ETV2 (Homo sapiens, UniProt O00321 1-342).
T4 sequence: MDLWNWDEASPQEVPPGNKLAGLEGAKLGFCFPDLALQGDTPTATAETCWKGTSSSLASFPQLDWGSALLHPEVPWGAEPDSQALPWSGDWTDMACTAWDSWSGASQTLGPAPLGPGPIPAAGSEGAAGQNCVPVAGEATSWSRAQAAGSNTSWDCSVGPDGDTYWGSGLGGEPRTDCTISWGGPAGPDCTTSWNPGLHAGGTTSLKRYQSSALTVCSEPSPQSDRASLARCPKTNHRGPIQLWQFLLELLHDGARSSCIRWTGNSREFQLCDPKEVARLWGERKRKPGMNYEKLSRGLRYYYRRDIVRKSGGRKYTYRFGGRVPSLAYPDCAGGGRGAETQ
The note with it: protein: recombinant; tags: N-terminal GST; dsDNA, one strand shown. In short, it runs like this:
as §1

The next assay has as its target T5, ELF3 (Homo sapiens, UniProt P78545 1-371).
T5 sequence: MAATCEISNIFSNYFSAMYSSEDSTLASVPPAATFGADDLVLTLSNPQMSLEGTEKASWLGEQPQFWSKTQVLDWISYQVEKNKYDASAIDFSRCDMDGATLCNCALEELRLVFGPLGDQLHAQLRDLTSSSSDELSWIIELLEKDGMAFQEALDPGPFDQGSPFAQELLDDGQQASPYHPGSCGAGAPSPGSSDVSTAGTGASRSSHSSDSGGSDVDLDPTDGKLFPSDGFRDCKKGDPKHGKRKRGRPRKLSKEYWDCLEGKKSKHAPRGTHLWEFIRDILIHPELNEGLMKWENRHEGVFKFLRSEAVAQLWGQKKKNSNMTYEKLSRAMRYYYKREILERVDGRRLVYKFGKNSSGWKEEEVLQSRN
The note with it: protein: recombinant; tags: N-terminal GST; dsDNA, one strand shown. In short, it runs like this:
as §1

For a further assay, the target named is CRX (Homo sapiens, UniProt O43186 1-299). The note with it: protein: recombinant; tags: N-terminal GST; dsDNA, one strand shown. In short, it runs like this: as §1
Chain of CRX (O43186 whole entry): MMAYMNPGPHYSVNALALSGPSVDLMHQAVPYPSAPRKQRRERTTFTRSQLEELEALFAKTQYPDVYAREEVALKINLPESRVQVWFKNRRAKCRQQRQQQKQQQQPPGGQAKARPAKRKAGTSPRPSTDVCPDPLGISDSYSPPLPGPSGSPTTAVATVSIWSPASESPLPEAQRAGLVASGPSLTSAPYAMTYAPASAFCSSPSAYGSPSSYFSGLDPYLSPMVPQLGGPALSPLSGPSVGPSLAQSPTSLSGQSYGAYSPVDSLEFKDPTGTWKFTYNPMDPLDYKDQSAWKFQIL
The target of the next assay is ETV1 (Homo sapiens, UniProt P50549 1-477). The note with it: protein: recombinant; tags: N-terminal GST; dsDNA, one strand shown. In short, it runs like this:
as §1

A further assay has as its target T6, ERF (Homo sapiens, UniProt P50548 1-548).
T6 sequence: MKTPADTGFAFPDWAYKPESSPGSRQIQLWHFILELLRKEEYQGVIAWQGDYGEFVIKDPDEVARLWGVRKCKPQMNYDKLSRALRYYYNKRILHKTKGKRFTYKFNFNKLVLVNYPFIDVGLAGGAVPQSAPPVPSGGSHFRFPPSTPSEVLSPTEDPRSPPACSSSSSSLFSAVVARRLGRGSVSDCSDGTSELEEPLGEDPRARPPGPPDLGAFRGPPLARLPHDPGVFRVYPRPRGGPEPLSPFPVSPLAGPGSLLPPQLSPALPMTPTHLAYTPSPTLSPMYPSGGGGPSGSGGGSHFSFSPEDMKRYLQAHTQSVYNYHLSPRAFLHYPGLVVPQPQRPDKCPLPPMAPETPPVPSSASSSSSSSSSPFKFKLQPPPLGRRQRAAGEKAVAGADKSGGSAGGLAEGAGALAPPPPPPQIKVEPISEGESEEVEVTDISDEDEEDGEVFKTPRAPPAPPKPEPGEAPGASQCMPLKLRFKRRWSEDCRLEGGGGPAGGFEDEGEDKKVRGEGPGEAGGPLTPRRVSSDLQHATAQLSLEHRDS
The note with it: protein: recombinant; tags: N-terminal GST; dsDNA, one strand shown. An outline of the steps:
as §1

The target in the next assay is T7, ETV3L (Homo sapiens, UniProt Q6ZN32 1-361).
T7 sequence: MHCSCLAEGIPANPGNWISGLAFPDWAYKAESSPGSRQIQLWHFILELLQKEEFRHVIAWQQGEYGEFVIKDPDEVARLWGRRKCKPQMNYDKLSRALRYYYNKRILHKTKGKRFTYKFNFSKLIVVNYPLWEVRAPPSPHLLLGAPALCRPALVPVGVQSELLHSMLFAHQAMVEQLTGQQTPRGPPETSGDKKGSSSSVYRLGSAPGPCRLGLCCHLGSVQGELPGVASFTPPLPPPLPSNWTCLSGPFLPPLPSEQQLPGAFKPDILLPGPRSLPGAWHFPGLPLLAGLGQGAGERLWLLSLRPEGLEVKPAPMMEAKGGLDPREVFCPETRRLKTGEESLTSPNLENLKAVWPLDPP
The note with it: protein: recombinant; tags: N-terminal GST; dsDNA, one strand shown. In short, it runs like this:
as §1

The next assay has as its target T8, ETS2 (Homo sapiens, UniProt P15036 1-469).
T8 sequence: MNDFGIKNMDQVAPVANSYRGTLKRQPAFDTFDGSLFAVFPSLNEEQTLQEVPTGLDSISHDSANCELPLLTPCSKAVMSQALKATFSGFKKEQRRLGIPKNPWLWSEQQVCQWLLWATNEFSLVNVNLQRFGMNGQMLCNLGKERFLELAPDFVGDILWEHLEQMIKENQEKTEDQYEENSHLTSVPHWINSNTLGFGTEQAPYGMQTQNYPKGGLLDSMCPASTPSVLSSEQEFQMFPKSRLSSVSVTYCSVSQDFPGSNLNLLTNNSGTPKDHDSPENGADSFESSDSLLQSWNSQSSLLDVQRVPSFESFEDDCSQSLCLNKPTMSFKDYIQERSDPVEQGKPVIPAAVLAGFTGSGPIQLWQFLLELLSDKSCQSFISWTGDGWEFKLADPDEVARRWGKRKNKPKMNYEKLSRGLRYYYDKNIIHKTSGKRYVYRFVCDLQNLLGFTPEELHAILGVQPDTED
The note with it: protein: recombinant; tags: N-terminal GST; dsDNA, one strand shown. An outline of the steps: as §1

The target of the next assay is T9, SPDEF (Homo sapiens, UniProt O95238 1-335).
T9 sequence: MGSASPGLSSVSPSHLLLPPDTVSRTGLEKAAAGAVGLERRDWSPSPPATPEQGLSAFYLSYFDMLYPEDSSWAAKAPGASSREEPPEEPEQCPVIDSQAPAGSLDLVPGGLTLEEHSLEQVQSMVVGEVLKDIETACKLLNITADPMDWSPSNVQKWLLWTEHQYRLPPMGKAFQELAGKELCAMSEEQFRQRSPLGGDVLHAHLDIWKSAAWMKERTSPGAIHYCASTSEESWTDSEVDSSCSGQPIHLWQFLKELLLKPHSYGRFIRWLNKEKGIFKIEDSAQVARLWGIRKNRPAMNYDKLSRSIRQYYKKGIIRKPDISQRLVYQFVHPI
The note with it: protein: recombinant; tags: N-terminal GST; dsDNA, one strand shown. An outline of the steps: as §1

The target in the next assay is T10, ETV7 (Homo sapiens, UniProt Q9Y603 1-341).
T10 sequence: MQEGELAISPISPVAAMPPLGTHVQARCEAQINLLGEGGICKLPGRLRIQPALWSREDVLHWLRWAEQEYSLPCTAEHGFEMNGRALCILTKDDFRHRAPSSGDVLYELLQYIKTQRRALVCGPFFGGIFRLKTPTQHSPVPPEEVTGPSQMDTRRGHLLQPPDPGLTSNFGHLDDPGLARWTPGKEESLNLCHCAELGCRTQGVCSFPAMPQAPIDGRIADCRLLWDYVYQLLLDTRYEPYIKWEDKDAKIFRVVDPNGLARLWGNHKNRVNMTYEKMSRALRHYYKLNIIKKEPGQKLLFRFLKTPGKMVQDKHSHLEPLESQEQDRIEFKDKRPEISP
The note with it: protein: recombinant; tags: N-terminal GST; dsDNA, one strand shown. In short, it runs like this:
as §1

A further assay has as its target T11, ELF5 (Homo sapiens, UniProt Q9UKW6-2 1-255).
T11 sequence: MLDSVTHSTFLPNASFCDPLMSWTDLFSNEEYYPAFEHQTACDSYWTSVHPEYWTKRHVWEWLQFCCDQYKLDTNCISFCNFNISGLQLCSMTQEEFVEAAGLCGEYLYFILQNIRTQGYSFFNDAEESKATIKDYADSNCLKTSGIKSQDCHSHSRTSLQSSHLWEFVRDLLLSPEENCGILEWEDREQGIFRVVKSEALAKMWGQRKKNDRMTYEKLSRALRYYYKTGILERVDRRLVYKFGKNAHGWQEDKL
The note with it: protein: recombinant; tags: N-terminal GST; dsDNA, one strand shown. In short, it runs like this: as §1

For the next assay, the target named is T12, ETV3 (Homo sapiens, UniProt P41162-2 1-143).
T12 sequence: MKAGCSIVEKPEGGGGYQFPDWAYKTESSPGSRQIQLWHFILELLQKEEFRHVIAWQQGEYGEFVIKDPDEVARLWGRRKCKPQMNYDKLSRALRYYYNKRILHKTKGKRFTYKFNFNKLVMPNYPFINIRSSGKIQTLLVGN
The note with it: protein: recombinant; tags: N-terminal GST; dsDNA, one strand shown. An outline of the steps: as §1

The target in another assay is ETV6 (Homo sapiens, UniProt P41212 1-452). The note with it: protein: recombinant; tags: N-terminal GST; dsDNA, one strand shown. An outline of the steps: as §1
Chain of ETV6 (P41212 whole entry): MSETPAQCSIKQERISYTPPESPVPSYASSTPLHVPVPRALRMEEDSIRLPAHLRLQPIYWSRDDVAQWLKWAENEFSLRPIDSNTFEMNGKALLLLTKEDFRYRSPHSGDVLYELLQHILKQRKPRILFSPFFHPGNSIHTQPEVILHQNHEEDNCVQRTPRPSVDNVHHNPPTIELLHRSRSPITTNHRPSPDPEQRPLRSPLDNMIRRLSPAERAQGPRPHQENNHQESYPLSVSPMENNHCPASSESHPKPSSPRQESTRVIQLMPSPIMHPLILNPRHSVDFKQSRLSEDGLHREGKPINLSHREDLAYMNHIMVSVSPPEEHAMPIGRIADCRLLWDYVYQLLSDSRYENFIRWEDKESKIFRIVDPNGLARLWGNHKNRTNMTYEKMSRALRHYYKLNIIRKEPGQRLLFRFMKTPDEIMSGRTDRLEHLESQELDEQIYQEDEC

Chain of ETV1 (P50549 whole entry): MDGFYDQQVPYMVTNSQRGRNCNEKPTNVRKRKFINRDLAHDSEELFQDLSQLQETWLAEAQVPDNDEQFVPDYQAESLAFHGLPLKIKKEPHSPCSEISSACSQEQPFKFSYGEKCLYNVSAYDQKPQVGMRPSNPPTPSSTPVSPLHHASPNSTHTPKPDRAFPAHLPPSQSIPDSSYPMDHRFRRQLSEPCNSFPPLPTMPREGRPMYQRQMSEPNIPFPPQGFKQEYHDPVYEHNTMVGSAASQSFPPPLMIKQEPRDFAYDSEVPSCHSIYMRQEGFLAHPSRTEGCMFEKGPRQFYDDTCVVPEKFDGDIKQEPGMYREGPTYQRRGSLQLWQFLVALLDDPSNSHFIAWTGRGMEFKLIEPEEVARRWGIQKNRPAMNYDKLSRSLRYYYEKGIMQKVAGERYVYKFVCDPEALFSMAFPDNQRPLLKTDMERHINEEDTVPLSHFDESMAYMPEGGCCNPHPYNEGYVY
Chain of ELF4 (Q99607 whole entry): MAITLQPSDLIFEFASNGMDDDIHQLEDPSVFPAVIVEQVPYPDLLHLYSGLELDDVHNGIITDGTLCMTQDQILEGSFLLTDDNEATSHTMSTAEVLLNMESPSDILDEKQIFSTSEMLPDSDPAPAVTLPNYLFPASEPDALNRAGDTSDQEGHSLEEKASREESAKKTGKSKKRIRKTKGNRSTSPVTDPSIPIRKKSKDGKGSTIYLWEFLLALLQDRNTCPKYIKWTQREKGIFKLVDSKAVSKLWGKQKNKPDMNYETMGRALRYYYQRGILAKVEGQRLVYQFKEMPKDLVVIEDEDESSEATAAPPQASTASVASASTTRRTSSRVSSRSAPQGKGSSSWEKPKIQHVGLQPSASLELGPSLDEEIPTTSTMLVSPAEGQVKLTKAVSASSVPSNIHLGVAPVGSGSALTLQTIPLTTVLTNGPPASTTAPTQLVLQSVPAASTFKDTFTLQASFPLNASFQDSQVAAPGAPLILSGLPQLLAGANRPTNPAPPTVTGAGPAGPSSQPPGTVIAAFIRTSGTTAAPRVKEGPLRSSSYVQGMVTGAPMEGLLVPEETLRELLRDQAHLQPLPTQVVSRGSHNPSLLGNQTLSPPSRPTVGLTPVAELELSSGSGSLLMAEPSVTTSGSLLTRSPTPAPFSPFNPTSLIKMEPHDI
Chain of HSF1 (Q00613 whole entry): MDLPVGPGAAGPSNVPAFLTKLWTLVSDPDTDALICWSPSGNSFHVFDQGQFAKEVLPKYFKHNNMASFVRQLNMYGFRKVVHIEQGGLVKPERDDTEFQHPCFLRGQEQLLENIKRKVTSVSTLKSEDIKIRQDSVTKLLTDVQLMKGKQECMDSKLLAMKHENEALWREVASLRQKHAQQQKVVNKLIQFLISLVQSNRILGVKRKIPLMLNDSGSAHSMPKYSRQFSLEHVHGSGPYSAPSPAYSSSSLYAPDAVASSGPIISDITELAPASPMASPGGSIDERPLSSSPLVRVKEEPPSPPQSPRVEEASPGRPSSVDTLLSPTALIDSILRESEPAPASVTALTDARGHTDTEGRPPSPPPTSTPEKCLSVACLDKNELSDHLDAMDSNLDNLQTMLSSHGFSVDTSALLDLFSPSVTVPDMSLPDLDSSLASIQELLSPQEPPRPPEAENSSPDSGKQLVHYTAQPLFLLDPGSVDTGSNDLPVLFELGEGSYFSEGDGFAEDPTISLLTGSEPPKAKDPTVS

In the case of TATTAA, the binding signal with FEV is 1.14 fold enrichment (6-mer frequency, TF over GST control); with ETV5, 1.13 fold enrichment (6-mer frequency, TF over GST control); with HSF1, 1.82 fold enrichment (6-mer frequency, TF over GST control); with SPIC, 1.12 fold enrichment (6-mer frequency, TF over GST control); with ELF4, 1.16 fold enrichment (6-mer frequency, TF over GST control); in the assay with ELK4, 1.02 fold enrichment (6-mer frequency, TF over GST control). In addition, the binding signal is 1.09 fold enrichment (6-mer frequency, TF over GST control) in the assay with ETV2; 1.06 fold enrichment (6-mer frequency, TF over GST control) with ELF3; 2.83 fold enrichment (6-mer frequency, TF over GST control) in the assay with CRX; 1.14 fold enrichment (6-mer frequency, TF over GST control) with ETV1; 1.22 fold enrichment (6-mer frequency, TF over GST control) in the assay with ERF; 1.18 fold enrichment (6-mer frequency, TF over GST control) with ETV3L. In addition, the binding signal with ETS2 was 1.17 fold enrichment (6-mer frequency, TF over GST control); in the assay with SPDEF it was 1.18 fold enrichment (6-mer frequency, TF over GST control); with ETV7, 1.15 fold enrichment (6-mer frequency, TF over GST control); with ELF5, 1.13 fold enrichment (6-mer frequency, TF over GST control); with ETV3, 1.16 fold enrichment (6-mer frequency, TF over GST control); in the assay with ETV6, 1.12 fold enrichment (6-mer frequency, TF over GST control).
